High-throughput results from PubChem BioAssay.
This is a sample that favours compounds with a hit; in the whole collection about 4.1% have one here.
CASP6 VEID inh = human caspase-6 inhibitors, primary screen, biochemical, VEID-R110 fluorescence, single point, set 2. purified caspase-6, Z-VEID-R110 cleavage fluorescence. inhibition, % at 12.5 µM. 350,000 tested, 0.53% active;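 active = mean inhibition across replicates at least about 35%, with every replicate also reaching that limit, limit read from the data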;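 note: 0% = median of neutral control wells and 100% = no fluorescence left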
Target sequence (P55212 24-179 limits assumed): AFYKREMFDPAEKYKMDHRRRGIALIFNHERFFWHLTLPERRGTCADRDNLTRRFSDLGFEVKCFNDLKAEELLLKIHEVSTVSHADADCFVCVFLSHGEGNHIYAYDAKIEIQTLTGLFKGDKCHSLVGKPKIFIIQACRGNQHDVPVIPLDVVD
Target sequence (P55212 194-293 limits assumed): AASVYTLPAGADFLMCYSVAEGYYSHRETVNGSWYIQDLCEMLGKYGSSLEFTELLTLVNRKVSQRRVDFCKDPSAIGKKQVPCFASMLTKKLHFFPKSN
NSD2 HMT inh = NSD2 histone methyltransferase inhibitors, primary screen, biochemical, AlphaScreen, single concentration, set 2; NSD2 peptide methylation, 120 min; inhibition, % at 12.5 µM; 310,000 tested, 0.54% active; AID 743445, 2014; in the data active = inhibition above about 50%
PglD inh = C. jejuni PglD acetyltransferase inhibitors, primary screen, biochemical, DTNB colorimetric, single point; purified PglD enzyme, DTNB colorimetric CoA detection; inhibition, % at 12.5 µM; 360,000 tested, 0.098% active; in the data active = inhibition above about 16%, passing the limit was not always enough
F508del corr = F508del CFTR correction, initial screen, CFBE line, single point; CFBE cells, YFP halide quenching; stimulated with forskolin plus potentiator P3; % fluorescence drop versus neutral controls; activity (quench increase), % at 7.58 µM; 350,000 tested, 0.36% active; AID 720511, 2013;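 active = mean added fluorescence quench of at least 8% versus neutral control, with both replicates also reaching 8%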;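 note: cells transiently co-express mutant CFTR-F508del with the halide-sensitive YFP; corrector assay measuring rescue of mutant channel to the surface after 24 h compound exposure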
Env fusion inh = inhibitors of HIV-1 Env-driven cell-cell fusion, primary screen, HeLa-JRFL effector, CEM21 target cells, luciferase; inhibition, % at 12.3 µM; 360,000 tested, 1.1% active; AID 651610, 2012;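 active = mean replicate inhibition score of at least 50 and every replicate individually at or above 50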;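 note: 0% = plate neutral controls and 100% = maraviroc near 300 nM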
ALR H2O2 inh = inhibitors of human ALR sulfhydryl oxidase, primary screen, biochemical, H2O2 detection, HRP-luminol luminescence, single point; FAD-linked sulfhydryl oxidase ALR (Homo sapiens), P55789; purified ALR, DTT oxidation; inhibition, % (concentration not given with the values); 290,000 tested, 3.8% active;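 active = mean replicate inhibition above about 79%, with every replicate also reaching it, limit read from the data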
Target sequence (P55789 whole entry, looked up): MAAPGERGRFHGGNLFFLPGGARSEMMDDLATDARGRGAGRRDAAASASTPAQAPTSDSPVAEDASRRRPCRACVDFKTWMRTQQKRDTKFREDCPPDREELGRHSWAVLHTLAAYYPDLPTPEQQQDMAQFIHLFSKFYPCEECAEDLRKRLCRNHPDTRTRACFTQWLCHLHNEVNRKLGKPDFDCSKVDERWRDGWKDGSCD
* marks the source's active call; other numbers are inactive results; . = not tested or not shown; + = active, no number; [ ] = dose if it differs, or a comment.

SMILES | CASP6 VEID inh | NSD2 HMT inh | PglD inh | F508del corr | Env fusion inh | ALR H2O2 inh
O=C(Nc1ccc(S(=O)(=O)N2CCCC2)cc1)c1ccc(CN2CCOCC2)cc1 | . | 0 | 4 | . | 74* | -5
Cc1ccc(S(=O)(=O)N[C@H]2CC[C@@H](CC(=O)NC3CCCCC3)O[C@@H]2CO)cc1 | 2 | . | -3 | 1 | -8[16.7 µM] | .
C[C@@H]1CN([C@@H](C)CO)C(=O)c2cc(Br)cnc2O[C@@H]1CN(C)CC1CCCC1 | -1 | . | 1 | -2 | -10[16.7 µM] | .
COc1ccc(S(=O)(=O)N2CCCC2)cc1Br | -2 | -6 | -3 | 5 | -147 | -4
CCCSc1cc(NCCOC(=O)CCC)c([N+](=O)[O-])c2nonc12 | . | -1 | . | . | 2 | 97*
CC1CCCC(NC(=O)c2ccc3c(SCC(=O)O)c4c(nc3c2)CCC4)C1C (stereo not given) | 43* | . | 4 | -3 | 1 | 0
COc1ccc(S(=O)(=O)Nc2ccc3c(c2)CC(=O)N([C@@H](C)CO)C[C@@H](C)[C@H](CN(C)Cc2ccc(C(=O)O)cc2)O3)cc1 | -2 | . | . | -3 | . | .
Cc1ccc(-c2ccc(C3[C@@H]4CN(Cc5cccc(F)c5)C[C@H]3N4)cc2)cc1 (stereo not given in full) | -1 | . | . | -1 | . | .
N#CC1=C(N)N2C(=C(C#N)C1c1ccc(Br)cc1)Nc1ccccc12 (stereo not given) | -2 | -4 | . | 3 | 56* | -6
COC(=O)C[C@@H]1C[C@H]2c3cc(NC(=O)c4cccnc4)ccc3O[C@H]2[C@@H](CO)O1 | -2 | . | -1 | 2 | -3[16.7 µM] | .
Cc1ccc(OCc2n[nH]c(=S)n2Cc2ccccc2)cc1 | 0 | -3 | -3 | 2 | -15 | .
COC(=O)N(C)C[C@@H]1OCc2ccccc2-c2c(n(C)c3ccccc23)C(=O)N([C@@H](C)CO)C[C@@H]1C | -3 | . | 0 | 1 | . | .
CCOC(=O)c1cc(C#N)c(SCC(=O)Nc2ccc(C(C)=O)cc2)[nH]c1=O | 20 | 1 | . | -1 | -3 | 99*
C[C@H](CO)N1C[C@H](C)[C@@H](CN(C)S(=O)(=O)c2ccccc2)OCCCC[C@H](C)Oc2ccc(NC(=O)Nc3ccc(F)cc3)cc2C1=O | -3 | . | -3 | -1 | -1[16.7 µM] | .
CC(C)c1ccc(O)c(NC(=O)c2cccnc2)c1 | -1 | 2 | 0 | 4 | . | 89*
CCS(=O)(=O)N1CC2(C1)[C@@H](c1ccccc1)[C@H](CO)N2C(=O)C1CCCC1 | 2 | . | . | 3 | -16[16.7 µM] | .
CCCNC(=O)N1C[C@@H]2[C@H](c3ccccc31)[C@H](CO)N2Cc1ccc(OC)cc1 | -2 | . | 3 | 8.2* | . | .
O=C(N[C@H]1CC[C@H](CCNS(=O)(=O)c2ccccc2Cl)O[C@H]1CO)c1ccc(F)cc1 | 2 | . | 1 | -3 | -12[16.7 µM] | .
COc1ccc(-c2cnc3c(c2)C(=O)N([C@@H](C)CO)C[C@H](C)[C@@H](CN(C)Cc2ccccc2)O3)cc1 | 1 | . | 1 | 2 | -2[16.7 µM] | .
CCC1C(=O)N=C(SCC(=O)NC2CCCCC2)NC1=O (stereo not given) | -2 | -1 | . | -2 | 3 | 57
O=C(CSc1nc(O)cc(=O)[nH]1)C1CC1 | . | -1 | 0 | . | . | 86*
Cc1ccc(SC(CC(=O)c2ccc(C)cc2)C(=O)O)cc1 (stereo not given) | . | 4 | 8 | . | . | 99*
O=S(=O)(Nc1cc(Sc2ncn[nH]2)c(O)c2ccccc12)c1ccccc1 | 100* | + | . | -5 | 18 | .
CO[C@@H]1CN(C)C(=O)c2cc(NS(C)(=O)=O)ccc2OC[C@H](C)N(Cc2ccccn2)C[C@@H]1C | . | . | . | -1 | . | .
Cc1cc(NS(=O)(=O)c2ccc(NC(=O)CSc3nc4ncccc4[nH]3)cc2)nc(C)n1 | 0 | 0 | 3 | 2 | -17 | 99*
SMILES | CASP6 VEID inh | NSD2 HMT inh | PglD inh | F508del corr | Env fusion inh | ALR H2O2 inh
CC(C)NC(=O)Nc1ccc2c(c1)C(=O)N([C@H](C)CO)C[C@@H](C)[C@H](CN(C)S(=O)(=O)c1ccc(F)cc1)OCCCC[C@@H](C)O2 | 0 | . | 0 | -2 | -22[16.7 µM] | .
COc1ccc(C(=O)CSc2nn3c(=O)c(C(C)(C)C)nnc3s2)cc1 | . | 1 | . | . | . | 97*
CCOC(=O)C(=NC(C)CC)NNc1cccc(C(F)(F)F)c1 (stereo not given) | . | -2 | 1 | . | 21 | .
Cc1ccc(C(C(=O)NC(C)(C)C)N(Cc2cccs2)C(=O)c2csnn2)cc1 (stereo not given) | . | 2 | 2 | . | 79* | -8
CN1CCCCC(NC(=O)COCc2ccccc2)C1=O (stereo not given) | 38* | . | . | 1 | -16 | .
CCc1nc(Nc2ccccc2)c2oc3ccccc3c2n1 | . | -2 | -3 | . | -61 | -11
Nc1ccccc1SCc1cn2cccnc2n1 | -2 | . | 1 | -3 | -118 | 98*
COc1cccc(/C=C2\C(=O)C(=O)c3ccccc32)c1 | . | 7 | -1 | . | -52 | 100*
C=CCN1c2ccccc2[C@]23C[C@@H](C(=O)OC)N(C(=O)c4cccs4)C2=NC(C(=O)OC)=C(C(=O)OC)[C@H]13 | -9 | . | -1 | 8.0* | -11 | -2
COc1cccc(-c2ccc([C@@H]3[C@@H](C#N)N(C(=O)Cc4ccccc4)[C@@H]3CO)cc2)c1 | 3 | . | -3 | 1 | 9[16.7 µM] | .
CCC(=O)N1CC2(C1)CN(CC1CCOCC1)[C@H](CO)c1c2c2ccc(OC)cc2n1C | . | . | . | 4 | . | .
COc1cc(NS(=O)(=O)c2ccc(Nc3nc(-c4ccccc4)cs3)cc2)nc(OC)n1 | . | 34 | . | . | -41 | 96*
CCN1C(=O)C(=O)N(CC(=O)c2cc(C)n(C3CC3)c2C)C1=O | 5 | 3 | -1 | 1 | . | 89*
CCOc1ccc(N2C(=O)CNC2=S)cc1 | -1 | -1 | 9 | -3 | -38 | 91*
CO[C@H](C(=O)N(C)C[C@@H]1OCc2ccccc2-c2c(n(C)c3ccccc23)C(=O)N([C@H](C)CO)C[C@@H]1C)c1ccccc1 | -2 | . | 1 | -1 | 78* | .
COC(OC)c1nc(SCC(=O)Nc2cccc(Cl)c2)ncc1C(=O)O | 4 | -3 | 3 | -2 | 0 | 99*
N#CC1=C(N)N2C(=C(C#N)C1c1cccc(Br)c1)Nc1ccccc12 (stereo not given) | 3 | -2 | . | 7 | 65* | -2
O=C(C[C@@H]1CC[C@H](NC(=O)NC2CCCCC2)[C@H](CO)O1)NCc1ccc(Cl)cc1 | 1 | . | -1 | 1 | 8[16.7 µM] | .
